Screen size: about 76,000 compounds; about 1,900 (2.5%) were called active. About 5% were inconclusive and are not listed. Calls follow the shape of the dose curve; as a rule, active = well fitted inhibition curve with a large enough effect; inconclusive = small, poorly fitted or top-dose-only effect; inactive = flat fitted curve, though single readings scatter. This excerpt belongs to a sample that is enriched for actives.
Each molecule was assayed against Luciferin 4-monooxygenase (Photinus pyralis) (UniProt P08659) (assay: Firefly luciferase inhibition profiling of diverse chemical library using quantitative high-throughput screening). Settings: purified P. pyralis luciferase, luminescence, biochemical; series mostly up to 115 µM.
Outline: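 Luminescence read by CCD imaging after purified firefly luciferase (10nM final) was added to substrate buffer holding 10uM D-luciferin and 10uM ATP, pH 7.5, pre-dosed with compound.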
Also: nearly all actives have a fitted effect of over 65% in size.
Potency is read from the fitted curve at half-maximal effect.

Chain of Luciferin 4-monooxygenase (Photinus pyralis) (P08659 whole entry, looked up): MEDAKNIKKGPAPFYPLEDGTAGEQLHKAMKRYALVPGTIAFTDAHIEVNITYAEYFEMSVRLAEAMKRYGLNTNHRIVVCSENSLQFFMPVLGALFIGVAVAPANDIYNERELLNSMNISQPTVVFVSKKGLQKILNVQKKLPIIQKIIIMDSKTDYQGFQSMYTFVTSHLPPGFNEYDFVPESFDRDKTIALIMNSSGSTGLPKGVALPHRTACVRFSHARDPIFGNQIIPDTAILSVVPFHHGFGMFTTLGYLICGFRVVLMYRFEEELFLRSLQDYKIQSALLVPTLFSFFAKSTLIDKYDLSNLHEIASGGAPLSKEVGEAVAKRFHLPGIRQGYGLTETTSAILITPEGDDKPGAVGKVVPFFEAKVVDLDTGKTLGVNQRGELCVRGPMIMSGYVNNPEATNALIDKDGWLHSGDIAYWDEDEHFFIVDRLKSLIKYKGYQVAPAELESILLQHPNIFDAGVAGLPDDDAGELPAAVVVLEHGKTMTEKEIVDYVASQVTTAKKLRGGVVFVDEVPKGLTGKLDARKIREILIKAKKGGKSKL

Potency, inactive:
O=[N+]([O-])c1cccc(-c2noc([C@@H]3C[C@@H](O)CN3Cc3cccnc3)n2)c1
CN1C(=O)CC(C(=O)O)C12CCN(CCc1ccccn1)CC2 (stereo not drawn)
CCNC(=O)O[C@@H]1CO[C@H]2[C@@H]1OC[C@@H]2NC(=S)Nc1cccc2ccccc12
Cc1cccc2c(C3CCN(S(=O)(=O)c4cc(Cl)cc(Cl)c4)CC3)c[nH]c12
COc1ccc(C2Cn3nnc(C(=O)N4CCC(C(=O)NCC5CCCCC5)CC4)c3CO2)cc1 (stereo not drawn)
O=C(C[C@@H]1CCNC[C@@H]1Cc1cc(CSc2ccccc2)on1)NCc1ccc2c(c1)OCO2
Cc1ccc(S(=O)(=O)N2CCC(CCC(=O)NCc3ccccc3)CC2)cc1
O=C(Nc1cccc(F)c1)c1cc2n(n1)CC(c1ccc(Cl)cc1)OC2 (stereo not drawn)
COc1ccc2[nH]c(C[C@@H]3C[C@@H](C(C)C)[C@H](CNC4CCN(C)CC4)C=C3C)nc2n1
C[C@H]1CN(C(=O)Nc2cc(F)cc(F)c2)C[C@@H]1c1nc(-c2ccncc2)no1
O=C(NCc1c[nH]c2ncccc12)c1ccccn1
O=C(NCCC1CCN(C(=O)Nc2cc(F)ccc2F)CC1)c1cc(F)ccc1F
CCNC(=O)N1CCCC1c1noc(CCC(=O)NCC2CC2)n1 (stereo not drawn)
CN(C)C(=O)CC(O)c1cc2n(n1)CCN(C(=O)Cc1ccsc1)C2 (stereo not drawn)
O=C(Nc1cccc(Cl)c1)C1CCCN(c2nc3ncccc3o2)C1 (stereo not drawn)
COc1ccccc1N1CCN(C(=O)Cn2c(N3CCc4ccccc4C3)nc(C)cc2=O)CC1
CCOc1ccccc1-c1noc(-c2nnn3c2COC(c2ccc(Cl)cc2)C3)n1 (stereo not drawn)
CCn1nccc1C(=O)N1CCCC1c1cc(C)no1 (stereo not drawn)
O[C@H]1CC[C@@H](Cc2cc(-c3ccccc3)on2)O[C@@H]1CNCc1ccccc1

Potency, active:
COc1ccc(-c2ncc3c(n2)OCCN(CC2CC2)C3=O)cc1 1.26 µM
CCOc1ccc(NC(=O)c2ccc3c(c2)N(C)C2CCCN2C3=O)cc1 (stereo not drawn) 44.7 µM
O=C(c1ccc(-c2ccc(N3CCCCC3)nc2)cc1)N1CCOCC1 35.5 µM
O=C(NCc1ccnc2[nH]ccc12)c1ccccn1 28.2 µM
